High-throughput results: PubChem BioAssay, several laboratories
PfHsp90 set2: growth inhibition of PfHsp90-expressing yeast, primary screen, antimalarial PfHsp90 inhibitor project, S. cerevisiae, BacTiter-Glo luminescence, single point, set 2; BacTiter-Glo ATP, 48 h; yeast lacking PDR1 and PDR3 efflux regulators; inhibition, % at 9.4 µM; 0.32% of 310,000 active;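 active = every replicate shows inhibition above about 80%, whatever the replicate mean, limit read from the data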;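 note: 0% = DMSO neutral controls and 100% = 20 µM radicicol positive controls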
tim10-1 inh: growth inhibitors of tim10-1 mutant yeast, primary screen, luminescence, uHTS; AID 463190, 2010; S. cerevisiae tim10-1 ts strain growth, BacTiter-Glo, 24 h; inhibition, % at 20 µM; 2.2% of 330,000 active;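 active = inhibition of at least 40%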;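 note: mutant grown at 25 °C; 0% = DMSO wells with yeast and 100% = wells holding no yeast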
tim23-1 inh: growth inhibitors of tim23-1 mutant yeast, primary screen, luminescence, uHTS | S. cerevisiae tim23-1 growth, BacTiter-Glo luminescence, 24 h | inhibition, % at 20 µM | 1.3% of 330,000 active;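 active = growth inhibition of the mutant yeast at or above 50%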;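 note: temperature-sensitive mutant grown at 25 °C; plate controls were DMSO-treated mutant yeast for no effect and medium wells lacking yeast for full effect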
NALP3 yeast inh: NALP3 inflammasome inhibitors in reconstituted yeast, primary screen, luminescence, uHTS | Yeast reconstituted NLRP3/ASC/caspase-1, beta-gal luminescence, 24 h | 0.39% of 330,000 active | inhibition, % at 10 µM;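 active = inhibition of 50% or more; inactive = inhibition below 50%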;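 note: plate controls were induced DMSO wells for no effect and uninduced yeast grown without galactose for full effect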
SKKanGAS inh: S. pyogenes SKKanGAS growth inhibitors in kanamycin, primary screen, streptokinase expression inhibitor project, SKKanGAS strain, BacTiter-Glo luminescence; 6 h; inhibition, % at 7.5 µM; 1.3% of 300,000 active; AID 1662, 2009;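 active = mean replicate score, as percent of positive control median, at least 50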;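 note: strain carries kanamycin resistance gene driven by streptokinase promoter and grows in 40 µg/ml kanamycin; loss of luminescence reflects streptokinase promoter inhibition or plain growth inhibition; 0% = median of DMSO wells and 100% = positive control at its reference dose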
TIM10 inh: growth inhibitors of isogenic TIM10 control yeast, primary screen, counter-screen for tim10-1 yeast inhibitor project, luminescence, uHTS; S. cerevisiae TIM10 strain growth, BacTiter-Glo luminescence, 24 h; inhibition, % at 10 µM; 1.4% of 330,000 active; AID 463195, 2010;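 active = inhibition of 40% or more at the single tested concentration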;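 note: wild-type TIM10 isogenic control strain grown at permissive 25 °C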
An asterisk follows results filed as active. A selection: hits, their analogues and other compounds. The true share with any hit is near 4.5%.

Results for Cc1ccc(/C=C/C(=O)NC(=S)Nc2ccc(S(=O)(=O)Nc3cc(C)on3)cc2)cc1 ?
PfHsp90 set2: -8; tim10-1 inh: -15; tim23-1 inh: -11; NALP3 yeast inh: 6; SKKanGAS inh: 52*; TIM10 inh: 8

What do the screens show for `O=C(CN1CCCC(O)C1)N1c2ccccc2Sc2ccc(C(F)(F)F)cc21` (stereo not given)?
PfHsp90 set2: -3; tim10-1 inh: 14; tim23-1 inh: 21; NALP3 yeast inh: 19; SKKanGAS inh: 3; TIM10 inh: 14

How did O=C(c1ccc(Cl)cc1Cl)N1CCC(C(=O)N2CCOCC2)CC1 do in these assays?
PfHsp90 set2: 7; tim10-1 inh: -13; tim23-1 inh: -13; NALP3 yeast inh: 11; SKKanGAS inh: 4; TIM10 inh: 1

What do the screens show for `Cc1ccccc1CN(C)CC(=O)Nc1ccccc1-c1ccccc1`?
PfHsp90 set2: 8; tim10-1 inh: 34; tim23-1 inh: 13; NALP3 yeast inh: 1; SKKanGAS inh: 53*; TIM10 inh: -15

How did CCOC(=O)c1cc([N+](=O)[O-])c([N+](=O)[O-])cc1NC(C)=O do in these assays?
PfHsp90 set2: 100*; SKKanGAS inh: -1

How did CCCN(CCC)S(=O)(=O)c1ccc(C(=O)Nc2nnc(COC)o2)cc1 do in these assays?
PfHsp90 set2: -14; tim10-1 inh: 24; tim23-1 inh: 7; NALP3 yeast inh: 10; SKKanGAS inh: 69*; TIM10 inh: -11

How did COc1ccc(OC)c(/C=C2\S/C(=N/NC(=O)c3ccc4ccccc4c3)NC2=O)c1 do in these assays?
PfHsp90 set2: -101; SKKanGAS inh: 106*

How did O=C(NC(=S)Nc1ccccc1N1CCN(C(=O)c2ccccc2)CC1)c1ccccc1F do in these assays?
PfHsp90 set2: -68; tim10-1 inh: 29; tim23-1 inh: 33; NALP3 yeast inh: 8; SKKanGAS inh: 27; TIM10 inh: 25

Results for COc1ccc(-c2nn(-c3ccccc3)cc2C(=O)N2CCN(S(=O)(=O)c3cccc(F)c3)CC2)cc1 ?
PfHsp90 set2: 105*; tim10-1 inh: 21; tim23-1 inh: 15; NALP3 yeast inh: 3; SKKanGAS inh: 13; TIM10 inh: 37

Results for COC(=O)[C@@]12CCCN1[C@H](c1ccc(-c3cccc(Cl)c3)c(OC)c1)[C@H]1C(=O)N(C)C(=O)[C@H]12 ?
PfHsp90 set2: -2; tim10-1 inh: 32; tim23-1 inh: 3; NALP3 yeast inh: 9; SKKanGAS inh: 66*; TIM10 inh: -8

What do the screens show for `CN(C(=O)c1cccc(NC(=O)Cc2cccc([N+](=O)[O-])c2)c1)C1CCCC1`?
PfHsp90 set2: 0; tim10-1 inh: 3; tim23-1 inh: 5; NALP3 yeast inh: -2; TIM10 inh: 0

Results for COc1cc(/C=C/c2ccc3cccc(O)c3n2)cc(Br)c1OC ?
PfHsp90 set2: -5; tim10-1 inh: 33; tim23-1 inh: 24; NALP3 yeast inh: 0; SKKanGAS inh: 100*; TIM10 inh: 26

What do the screens show for `CC1(C)N=C(N)N=C(N)N1c1cccc(CN)c1`?
PfHsp90 set2: -7; tim10-1 inh: -30; tim23-1 inh: 5; NALP3 yeast inh: 4; SKKanGAS inh: -16; TIM10 inh: -14

What do the screens show for `FC(F)(F)c1cc(-c2ccco2)nc(NCc2ccccc2)n1`?
tim10-1 inh: 10; tim23-1 inh: 22; NALP3 yeast inh: 12; SKKanGAS inh: 5; TIM10 inh: -6

How did Fc1cccc2sc(Nc3nnc(-c4ccccc4)o3)nc12 do in these assays?
PfHsp90 set2: -15; tim10-1 inh: 1; tim23-1 inh: 7; NALP3 yeast inh: 5; SKKanGAS inh: 87*; TIM10 inh: 6

How did c1ccc(-c2ccc(C(c3ccccc3)n3ccnc3)cc2)cc1 (stereo not given) do in these assays?
PfHsp90 set2: 105*; SKKanGAS inh: 21

Results for O=C(NC(c1ccc(Cl)cc1)c1cc(Cl)c2cccnc2c1O)c1cccnc1 (stereo not given) ?
PfHsp90 set2: 102*; SKKanGAS inh: 113*

Results for Cc1ccc(Cn2c(O)c(N=NC(=S)Nc3ccccc3F)c3ccccc32)cc1 ?
PfHsp90 set2: 10; tim10-1 inh: 14; tim23-1 inh: -7; NALP3 yeast inh: 17; SKKanGAS inh: 61*; TIM10 inh: 7

How did CC(C)N(C(=O)CN1CCC(c2nc3ccccc3[nH]2)CC1)C(C)C do in these assays?
PfHsp90 set2: -10; tim10-1 inh: -15; tim23-1 inh: -1; NALP3 yeast inh: -6; SKKanGAS inh: -6; TIM10 inh: 2

Results for O=C(CCN1CCN(S(=O)(=O)c2ccc(Cl)cc2)CC1)Nc1ccc(F)cc1 ?
PfHsp90 set2: 8; tim10-1 inh: 29; tim23-1 inh: 10; NALP3 yeast inh: 19; SKKanGAS inh: -7; TIM10 inh: 5

Results for COc1ccc(NC(C)=O)c(C)c1 ?
PfHsp90 set2: 1; tim10-1 inh: -14; tim23-1 inh: -8; NALP3 yeast inh: 17; SKKanGAS inh: 4; TIM10 inh: -15

How did Cc1cccc(NC(=O)c2nc[nH]c2C(=O)N[C@@H](CCCCNC(=O)OC(C)(C)C)C(=O)OC(C)(C)C)c1 do in these assays?
PfHsp90 set2: 10; tim10-1 inh: 11; tim23-1 inh: 18; NALP3 yeast inh: 6; SKKanGAS inh: 91*; TIM10 inh: 21

What do the screens show for `NC(=S)N/N=C/c1ccc(-n2nncc2-c2ccc(Cl)cc2)cc1`?
PfHsp90 set2: -7; tim10-1 inh: 21; tim23-1 inh: 20; NALP3 yeast inh: 22; SKKanGAS inh: -1; TIM10 inh: 15

What do the screens show for `CCN(CC)c1ccc(-c2nn3c(-c4cccnc4)nnc3s2)cc1`?
PfHsp90 set2: 9; SKKanGAS inh: 68*

Results for COc1ccc(CN2C(=NC(=O)C3CCCCC3)SC3CS(=O)(=O)CC32)cc1 (stereo not given) ?
PfHsp90 set2: -17; tim10-1 inh: 14; tim23-1 inh: 11; NALP3 yeast inh: 1; SKKanGAS inh: 1; TIM10 inh: 11

What do the screens show for `CCCCC(=O)NC(c1cccs1)c1cc(Cl)c2cccnc2c1O` (stereo not given)?
PfHsp90 set2: 103*; tim10-1 inh: 23; tim23-1 inh: 44; NALP3 yeast inh: 20; SKKanGAS inh: 67*; TIM10 inh: 13

What do the screens show for `COC(=O)c1c(NS(=O)(=O)c2ccc3ccccc3c2)sc2c1CCCC2`?
PfHsp90 set2: 7; tim10-1 inh: 30; tim23-1 inh: 29; NALP3 yeast inh: -17; SKKanGAS inh: 32; TIM10 inh: 15

What do the screens show for `NC(=O)C1Cc2ccccc2CN1C(=O)c1cc(C2CC2)nn1-c1ccccc1` (stereo not given)?
PfHsp90 set2: 7; tim10-1 inh: -2; tim23-1 inh: -5; NALP3 yeast inh: 13; TIM10 inh: 4

How did COc1cc(C(F)(F)F)nc(-c2ccccn2)n1 do in these assays?
PfHsp90 set2: 3; tim10-1 inh: 7; tim23-1 inh: 3; NALP3 yeast inh: -2; SKKanGAS inh: 4; TIM10 inh: 1
